Rtt109 Vps75 = C. albicans Rtt109 histone acetyltransferase inhibition | Q5AAJ8 | purified Rtt109/Vps75, ThioGlo CoA-SH fluorescence, 4 h | inhibition, % at 34.9 µM | 330,000 tested, 0.16% active;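 active = inhibition of at least 50% in every replicate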
rCAG binder = binds r(CAG) RNA repeats. r(CAG) RNA repeat, TO-PRO-1 dye displacement fluorescence. 370,000 tested, 1.3% active. inhibition, % at 3 µM;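 active = inhibition above the plate cutoff, the mean of all test compounds on that plate plus 3 SD, cut at about 35% in these data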;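 also: higher means more dye released from RNA so lower well fluorescence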
ALR H2O2 inh = inhibitors of human sulfhydryl oxidase ALR; inhibition, % (no concentration beside the values); P55789; 290,000 tested, 3.8% active; purified ALR, DTT oxidation, H2O2 HRP-luminol luminescence;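 active = mean replicate inhibition above about 79%, with every replicate also reaching it, limit read from the data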
Target sequence (P55789 whole entry, looked up): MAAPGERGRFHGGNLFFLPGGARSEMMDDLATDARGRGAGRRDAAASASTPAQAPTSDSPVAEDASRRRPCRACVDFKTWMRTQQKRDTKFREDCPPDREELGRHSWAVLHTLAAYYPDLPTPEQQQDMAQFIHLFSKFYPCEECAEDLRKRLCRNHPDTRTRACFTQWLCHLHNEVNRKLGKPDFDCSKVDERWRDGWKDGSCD
LANA-H2B inh = blocks KSHV LANA binding to histone H2A/H2B. Q9QR71. cell-free LANA-H2A/H2B peptide, fluorescence polarization. inhibition, % (test concentration not listed). 320,000 tested, 0.6% active. AID 2629; in the data active = inhibition mostly above about 10%, no sharp cut-off; inactive = mostly below about 6.7%
PRMT1 FP inh = blocks human protein arginine methyltransferase 1; recombinant PRMT1, activity-based probe fluorescence polarization; AID 652257; Q99873; inhibition, % at 2.79 µM; 370,000 tested, 1.3% active;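 active = inhibition above about 21% made by adding two undisclosed values, limit read from the data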
ABHD5 PLIN5 PPI = inhibitors of human ABHD5-perilipin-5 interaction | Split G. princeps luciferase complementation, luminescence, 4 h | 360,000 tested, 0.78% active | Q00G26+Q8WTS1 | inhibition, % at 4 µM | AID 602281;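 active = inhibition above the mean inhibition across every tested compound plus 3 SD, cut at about 22% in these data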
rCAG binder conf = r(CAG) RNA repeat binding, confirmation. shares compounds with rCAG binder. TO-PRO-1 dye displacement fluorescence. inhibition, % at 3 µM. 4,300 tested, 70% active. AID 652065;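 active = inhibition above a per-plate cutoff, the mean inhibition of sample wells plus 3 SD, cut at about 35% in these data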;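 also: loss of TO-PRO-1 fluorescence as compound displaces dye from 1x1 AA loop RNA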
dCAG dye counter = counter-screen for rCAG RNA binders: DNA CAG dye complex inhibitors. shares compounds with rCAG binder. d(CAG) DNA oligo TO-PRO-1 dye displacement, fluorescence. inhibition, % at 3 µM. 4,300 tested, 94% active;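 active = inhibition above its plate's cutoff, the mean test-well inhibition plus 3 SD, cut at about 4.8% in these data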;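 also: hits displace the dye from DNA and so lower well fluorescence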
dCAG dye DR = counter-screen for rCAG binders: inhibitors of DNA CAG TO-PRO-1 complex; shares compounds with rCAG binder; DNA CAG/GTC duplex TO-PRO-1 dye displacement fluorescence; IC50, µM; 250 tested, 20% active; AID 686960; in the data active = IC50 below about 10 µM
A number is an active result. In the library only some 5.9% were active in any assay of this set; here they are far more common.

COc1ccc2c(c1)CCC1(C)CC(=O)C(Br)=C21 (stereo not drawn) was read as rCAG binder inactive, PRMT1 FP inh inactive and ABHD5 PLIN5 PPI inactive.
For Clc1cccc(Cc2c(C3CCCCC3)nc3ccc(Br)cn23)c1 the results were rCAG binder 36, PRMT1 FP inh inactive, ABHD5 PLIN5 PPI inactive, rCAG binder conf inactive and dCAG dye counter inactive.
`CCN(CC)C(=O)C1=C(C)N(CCCOC)C(=O)C(CC(=O)NCCCCc2ccccc2)C1` (stereo not drawn) gave rCAG binder inactive, PRMT1 FP inh inactive and ABHD5 PLIN5 PPI inactive.
Screening CC(=O)N[C@@H](C)CCc1ccc(Oc2ccc(OC(C)C)nc2)cc1 returned PRMT1 FP inh inactive.
`O=C1NC(=Nc2ccccc2Cl)S/C1=C\c1cccc([N+](=O)[O-])c1O` gave Rtt109 Vps75 inactive, rCAG binder 89, ALR H2O2 inh inactive, LANA-H2B inh inactive, PRMT1 FP inh inactive, ABHD5 PLIN5 PPI inactive, rCAG binder conf 70, dCAG dye counter 33 and dCAG dye DR inactive.
Screening Cc1onc(-c2ccccc2)c1C(=O)Nc1ccc(S(=O)(=O)Nc2nccs2)cc1 returned Rtt109 Vps75 inactive, rCAG binder inactive, ALR H2O2 inh inactive, LANA-H2B inh inactive, PRMT1 FP inh inactive and ABHD5 PLIN5 PPI inactive.
O=C(NCc1ccc(F)cc1)c1cc(C2CCCN(C(=O)CCCc3ccccc3)C2)on1 (stereo not drawn) was read as rCAG binder inactive, PRMT1 FP inh inactive and ABHD5 PLIN5 PPI inactive.
`O=C(NC(NC(=S)Nc1ccccc1C(=O)O)C(Cl)(Cl)Cl)c1cccc([N+](=O)[O-])c1` (stereo not drawn) gave Rtt109 Vps75 inactive, rCAG binder 56.1, ALR H2O2 inh inactive, LANA-H2B inh inactive, PRMT1 FP inh inactive, ABHD5 PLIN5 PPI inactive, rCAG binder conf 60.3 and dCAG dye counter 24.4.
Cc1onc(-c2c(F)cccc2Cl)c1C(=O)Nc1cc(S(=O)(=O)N2CCCCC2)ccc1O was read as Rtt109 Vps75 inactive, rCAG binder 52, PRMT1 FP inh inactive, ABHD5 PLIN5 PPI inactive, rCAG binder conf 36 and dCAG dye counter 12.
`O=C1CC(c2ccc(O)c(O)c2)Oc2c1ccc(O)c2O` (stereo not drawn) gave Rtt109 Vps75 inactive, rCAG binder 48, ALR H2O2 inh 98, LANA-H2B inh inactive, PRMT1 FP inh 37, ABHD5 PLIN5 PPI inactive, rCAG binder conf 49 and dCAG dye counter 21.
For Cc1nc(SCC(=O)c2ccccc2)[nH]c(=O)c1Oc1ccc(Cl)cc1 the results were Rtt109 Vps75 inactive, rCAG binder 41, ALR H2O2 inh inactive, LANA-H2B inh inactive, PRMT1 FP inh inactive, ABHD5 PLIN5 PPI inactive, rCAG binder conf 35 and dCAG dye counter 8.5.
For CC(C)(C)c1ccc(CC(=O)N2CCC2(C)C(=O)Nc2cccc3cccnc23)cc1 (stereo not drawn) the results were rCAG binder inactive, PRMT1 FP inh inactive and ABHD5 PLIN5 PPI inactive.
Screening Cc1ccc(-c2nc(CS(=O)(=O)CC(=O)NCCCN3CCN(C)CC3)c(C)o2)cc1 returned Rtt109 Vps75 inactive, rCAG binder inactive, ALR H2O2 inh inactive, LANA-H2B inh inactive, PRMT1 FP inh inactive and ABHD5 PLIN5 PPI inactive.
COC(=O)[C@H]1C[C@@]2(O)CN(S(=O)(=O)c3ccc(C)cc3)C[C@@]2(OC(=O)NCC2CCCCC2)C[C@H]1C(=O)OC was read as rCAG binder inactive, PRMT1 FP inh inactive and ABHD5 PLIN5 PPI inactive.
Nc1[nH]c(C(=O)c2ccc(Br)cc2)c(-c2ccc3ccccc3c2)c1C(=O)NCCc1c[nH]c2ccccc12 was read as rCAG binder inactive and PRMT1 FP inh inactive.
Screening O=C(O)c1cccc(NC(=O)c2cn(-c3ccccc3)nc2-c2cccc(Br)c2)c1 returned Rtt109 Vps75 inactive, rCAG binder 87, ALR H2O2 inh inactive, LANA-H2B inh inactive, PRMT1 FP inh inactive, ABHD5 PLIN5 PPI inactive, rCAG binder conf 82 and dCAG dye counter 50.
